# Source: the supplement of paper PMC8728848
# About 410 targets per protein were measured; listed, in parts, are those with the strongest signals and a random draw of the rest.
# How the values were obtained:
# Test in all cases: glycan array binding signal (z-score within array); higher = stronger binding
# Settings in all cases: glycan notation: IUPAC condensed, linker removed
# [1] = molecular target: GlcA3S(b1-3)Gal(b1-4)GlcNAc(b1-2)Man
# Outline: (§1)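 Glycan array data were curated from 3228 arrays in the Consortium for Functional Glycomics database and kept only where the protein sequence was available. Glycan names were converted to IUPAC-condensed notation, and columns mapping to the same glycan were averaged. The binding signal is a within-array Z-score, averaged across arrays of the same protein sequence at different concentrations or buffers and across linkers. Negative Z-scores can be read as non-binding.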
# [2] = molecular target: GlcA3S(b1-3)Gal(b1-4)GlcNAc(b1-3)Gal(b1-4)Glc
# Outline: as §1
# [3] = molecular target: GlcNAc(b1-2)[GlcNAc(b1-4)]Man(a1-3)[GlcNAc(b1-4)][GlcNAc(b1-2)Man(a1-6)]Man(b1-4)GlcNAc(b1-4)GlcNAc
# Outline: as §1
# [4] = molecular target: GlcNAc(b1-3)Gal(b1-4)GlcNAc(b1-3)Gal(b1-4)GlcNAc(b1-2)Man(a1-3)[GlcNAc(b1-3)Gal(b1-4)GlcNAc(b1-3)Gal(b1-4)GlcNAc(b1-2)Man(a1-6)]Man(b1-4)GlcNAc(b1-4)[Fuc(a1-6)]GlcNAc
# Outline: as §1
# [5] = molecular target: GlcNAc(b1-3)Gal(b1-4)GlcNAc(b1-6)[Gal(b1-3)]GalNAc
# Outline: as §1
# [6] = molecular target: GlcNAc(b1-3)Gal(b1-4)GlcNAc(b1-6)[GlcNAc(b1-3)]Gal(b1-4)GlcNAc
# Outline: as §1
# [7] = molecular target: Man(a1-2)Man(a1-2)Man(a1-3)Man
# Outline: as §1
# [8] = molecular target: Man(a1-2)Man(a1-2)Man(a1-6)[Man(a1-3)]Man
# Outline: as §1
# [9] = molecular target: Man(a1-2)Man(a1-3)[Man(a1-2)Man(a1-6)]Man(a1-6)[Man(a1-2)Man(a1-2)Man(a1-3)]Man(b1-4)GlcNAc(b1-4)GlcNAc
# Outline: as §1
# [10] = molecular target: Man(a1-2)Man(a1-6)[Man(a1-3)]Man(a1-6)[Man(a1-2)Man(a1-2)Man(a1-3)]Man
# Outline: as §1
# [11] = molecular target: Man(a1-3)[Man(a1-6)]Man(a1-6)[Man(a1-2)Man(a1-3)]Man(b1-4)GlcNAc(b1-4)GlcNAc
# Outline: as §1
# [12] = molecular target: Neu5Ac(a2-3)Gal(b1-3)GlcNAc(b1-3)GalNAc
# Outline: as §1
# [13] = molecular target: Neu5Ac(a2-3)Gal(b1-3)[GlcNAc(b1-6)]GalNAc
# Outline: as §1
# [14] = molecular target: Neu5Ac(a2-3)Gal(b1-4)GlcNAc(b1-2)Man(a1-3)[Neu5Ac(a2-3)Gal(b1-4)GlcNAc(b1-2)Man(a1-6)]Man(b1-4)GlcNAc(b1-4)[Fuc(a1-6)]GlcNAc
# Outline: as §1
# [15] = molecular target: Neu5Ac(a2-3)Gal(b1-4)GlcNAc(b1-2)[Neu5Ac(a2-3)Gal(b1-4)GlcNAc(b1-4)]Man(a1-3)[GlcNAc(b1-4)][Neu5Ac(a2-3)Gal(b1-4)GlcNAc(b1-2)[Neu5Ac(a2-3)Gal(b1-4)GlcNAc(b1-6)]Man(a1-6)]Man(b1-4)GlcNAc(b1-4)GlcNAc
# Outline: as §1
# [16] = molecular target: Neu5Ac(a2-3)Gal(b1-4)GlcNAc(b1-3)Gal(b1-4)GlcNAc(b1-3)Gal(b1-4)GlcNAc(b1-2)Man(a1-3)[Neu5Ac(a2-3)Gal(b1-4)GlcNAc(b1-3)Gal(b1-4)GlcNAc(b1-3)Gal(b1-4)GlcNAc(b1-2)Man(a1-6)]GalNAc
# Outline: as §1
# [17] = molecular target: Neu5Ac(a2-3)Gal(b1-4)GlcNAc(b1-3)Gal(b1-4)GlcNAc(b1-3)GalNAc
# Outline: as §1
# [18] = molecular target: Neu5Ac(a2-3)Gal(b1-4)GlcNAc(b1-3)GalNAc
# Outline: as §1
# [19] = molecular target: Neu5Ac(a2-3)Gal(b1-4)[Fuc(a1-3)]GlcNAc
# Outline: as §1
# [20] = molecular target: Neu5Ac(a2-3)Gal(b1-4)[Fuc(a1-3)]GlcNAc(b1-3)Gal(b1-4)GlcNAc
# Outline: as §1
# [21] = molecular target: Neu5Ac(a2-3)Gal(b1-4)[Fuc(a1-3)]GlcNAc(b1-6)[Gal(b1-3)]GalNAc
# Outline: as §1
# [22] = molecular target: Neu5Ac(a2-3)Gal(b1-4)[Fuc(a1-3)]GlcNAc(b1-6)[Neu5Ac(a2-3)Gal(b1-3)]GalNAc
# Outline: as §1
# [23] = molecular target: Neu5Ac(a2-3)Gal(b1-4)[Fuc(a1-3)]GlcNAc6S
# Outline: as §1
# [24] = molecular target: Neu5Ac(a2-3)[GalNAc(b1-4)]Gal(b1-4)GlcNAc(b1-3)GalNAc
# Outline: as §1
# [25] = molecular target: Neu5Ac(a2-6)Gal(b1-4)GlcNAc(b1-2)Man(a1-3)Man(b1-4)GlcNAc(b1-4)GlcNAc
# Outline: as §1
# [26] = molecular target: Neu5Ac(a2-6)Gal(b1-4)GlcNAc(b1-2)Man(a1-3)[Gal(b1-4)GlcNAc(b1-2)Man(a1-6)]Man(b1-4)GlcNAc(b1-4)GlcNAc
# Outline: as §1
# [27] = molecular target: Neu5Ac(a2-6)Gal(b1-4)GlcNAc(b1-2)Man(a1-3)[GlcNAc(b1-2)Man(a1-6)]Man(b1-4)GlcNAc(b1-4)GlcNAc
# Outline: as §1
# [28] = molecular target: Neu5Ac(a2-6)Gal(b1-4)GlcNAc(b1-2)Man(a1-6)[GlcNAc(b1-2)Man(a1-3)]Man(b1-4)GlcNAc(b1-4)GlcNAc
# Outline: as §1
# [29] = molecular target: Neu5Ac(a2-6)Gal(b1-4)GlcNAc(b1-3)Gal(b1-4)GlcNAc(b1-3)Gal(b1-4)GlcNAc(b1-2)Man(a1-3)[Neu5Ac(a2-6)Gal(b1-4)GlcNAc(b1-3)Gal(b1-4)GlcNAc(b1-3)Gal(b1-4)GlcNAc(b1-2)Man(a1-6)]GalNAc
# Outline: as §1
# [30] = molecular target: Neu5Ac(a2-8)Neu5Ac(a2-3)[GalNAc(b1-4)]Gal(b1-4)Glc
# Outline: as §1
# Neu5Gc(a2-3)Gal(b1-4)Glc = molecular target: Neu5Gc(a2-3)Gal(b1-4)Glc
# Outline: as §1
binder,measurement,setting,value
"Actd5 (Actinidia), P84527 (protein) ISSCNGPCRDLNDCDGQLICIKGKCNDDPQVGTHICRGTTHSHQPGGCKPSGTLTCRGKSYPTYDCSPPVTSSTPAKLTNNDFSEGGDDGGPSECDESYHNNNERIVALSTGWYNGGSRCGKMIRITASNGKSVSAKVVDECDSRHGCDKEHAGQPPCRNNIVDGSNAVWSALGLDKNVGVVDITWSMA",glycan array binding signal (z-score),[1],-0.597
same,glycan array binding signal (z-score),[2],-0.788
same,glycan array binding signal (z-score),[3],-0.558
same,glycan array binding signal (z-score),[4],3.06
same,glycan array binding signal (z-score),[5],-0.776
same,glycan array binding signal (z-score),[6],0.458
same,glycan array binding signal (z-score),[7],0.687
same,glycan array binding signal (z-score),[8],6.66
same,glycan array binding signal (z-score),[9],4.17
same,glycan array binding signal (z-score),[10],3.42
same,glycan array binding signal (z-score),[11],5.03
same,glycan array binding signal (z-score),[12],-0.064
same,glycan array binding signal (z-score),[13],-0.32
same,glycan array binding signal (z-score),[14],-0.173
same,glycan array binding signal (z-score),[15],-0.296
same,glycan array binding signal (z-score),[16],5.66
same,glycan array binding signal (z-score),[17],-0.279
same,glycan array binding signal (z-score),[18],0.374
same,glycan array binding signal (z-score),[19],-0.42
same,glycan array binding signal (z-score),[20],0.65
same,glycan array binding signal (z-score),[21],1.5
same,glycan array binding signal (z-score),[22],-0.33
same,glycan array binding signal (z-score),[23],-0.958
same,glycan array binding signal (z-score),[24],0.22
same,glycan array binding signal (z-score),[25],-0.071
same,glycan array binding signal (z-score),[26],-0.093
same,glycan array binding signal (z-score),[27],-0.252
same,glycan array binding signal (z-score),[28],-0.496
same,glycan array binding signal (z-score),[29],3.79
same,glycan array binding signal (z-score),[30],-0.363
same,glycan array binding signal (z-score),Neu5Gc(a2-3)Gal(b1-4)Glc,0.046
